Data on 100 compounds can be found in ChEMBL document CHEMBL3988442, “University of Dundee, Small-Polar-MMV Screening Library” (2021).

Structures are written as SMILES. Hit rate of the full screen: of about 48,000 compounds, about 13,000 (27%) showed an effect of 50% or more. This is one part of the list.

The experiment deals with Wolbachia pipientis. Nature of the experiment: Anti-Wolbachia Cell-Based Screen. It counts as functional. On the set-up: scale not given: in the data most compounds retested in dose-response had high values. Particulars: 5 µM.
On to `CCc1nc(C2CCCN2Cc2noc(Cc3ccccc3)n2)no1` (stereo not given), for which the “Percent Effect” value is reported as -2.758%. In the case of `COc1cc(CNCc2ccc(C(C)O)cc2)cc2c1OCO2` (stereo not given), the “Percent Effect” value is 0.7709%.

With `COCCOCC(=O)Nc1cccc(CN(C)C(C)=O)c1`, the “Percent Effect” value is given as 3.065%. The value for `c1cnnc(N2CCCC(NCc3nc(C4CC4)no3)C2)c1` (stereo not given) was 9.898%; that for `O=c1[nH]c2ccccc2cc1CNCCCN1CCOCC1` was 102.3%.

Turning to `CC(CS(C)(=O)=O)N(C(=O)Nc1cc(F)ccc1Cl)C1CC1` (stereo not given), the “Percent Effect” value is 14.25%.

In the case of `Cc1ccc(-c2nc(CN3CCn4c(nnc4C4CC4)C3)co2)cc1`, the “Percent Effect” value was -3.724%. For `O=C(CO)N1CCC2(CC1)CC(=O)N(Cc1cc(F)cc(F)c1)C2` the value was 130.8%. The value for `CSCC(C)(O)CNC(=O)c1cc(Br)ccc1Cl` (stereo not given) was 7.074%. On to `Cc1cccc(N2CCN(CCC(=O)NCc3cnc(C)cn3)CC2)c1`, for which the “Percent Effect” value is -29.47%. Regarding `CN(C)S(=O)(=O)NCC(O)c1cc2ccccc2s1` (stereo not given), the “Percent Effect” value is reported as -1.975%. As for `CCc1cc(N[C@@H](CC(C)C)C(N)=O)n2nc(C)c(C)c2n1`, the “Percent Effect” value is 1.157%.

For `COC1CCCOC12CCN(C(=O)c1ccc3[nH]nnc3c1)CC2` (stereo not given), the “Percent Effect” value is on record as 104.9%. As to `Cc1ncsc1CN1CC[C@H]2OCC[C@@]2(C(=O)N2CCCC2)C1`, the “Percent Effect” value is -2.591%.

`Cc1cnc(N2CC(C(=O)N3CCOCC3)C3(CCOCC3)C2)nc1` (stereo not given): the “Percent Effect” value is -3.796%.

As to `CCOCCN1C[C@H](c2cccc(OC)c2)[C@@H](N)C1`, the “Percent Effect” value is -6.771%. For `O=C(NCc1ccccc1F)N1CCCCC1C1OCCO1` (stereo not given) the value was 112.3%. In the case of `CCn1cc(NC(=O)CN2CCC(Oc3ccccc3C)CC2)c(C)n1`, the “Percent Effect” value is 103.8%. The value for `COc1ccc(F)c(CN2CCCC(O)(CNCc3ncc[nH]3)C2=O)c1` (stereo not given) was 0.3473%. For `CCc1ccsc1C(=O)N(C)CCc1ccncc1` the value was 33.97%; for `CN(Cc1ccsc1)c1nc(-c2ccccn2)nc2c1CCNCC2`, 9.446%; for `CC(=O)N1N=C(c2cccs2)OC1C(=O)Nc1ccc(C(C)C)cc1` (stereo not given), 90.69%.

`CCOCCNC(=O)C(CCSC)NC(=O)c1ccc2ccccc2n1` (stereo not given): the “Percent Effect” value was 5.309%.

In the case of `C[C@@H](NC(=O)c1cccn1C)c1c(-c2ccc(Cl)cc2)noc1C(=O)O`, the “Percent Effect” value is on record as 1.666%. For `Cc1cc(CC2COCCN(CCc3ccccc3)C2)ncn1` (stereo not given), the “Percent Effect” value worked out at 136.2%. For `COc1cc(C(=O)NCC2CCCO2)nc2c(C)cc(F)cc12` (stereo not given) the value was 102.3%. The value for `O=C(c1ccncc1F)N1CCc2ncnc(N3CCOCC3)c2CC1` was 22.92%; that for `COCC1c2nnn(CC3CC3)c2CCN1C(=O)Cc1cccs1` (stereo not given) was 9.028%. The value for `CC(=O)N1CCCC1c1cccc(C)c1C` (stereo not given) was 2.963%; that for `CS(=O)(=O)Nc1cccc(CNC(=O)CCNC(=O)c2cccs2)c1` was 4.351%; that for `O=C(NCc1nncn1C1CC1)Nc1ccc(OC2CCC2)c(F)c1` was 8.636%. `CS(=O)(=O)N1CCN(Cc2c(O)ccc3oc4c(c23)CCCC4)CC1`: the “Percent Effect” value is recorded as -24.14%.

Take `Cc1nc(N2CCN(C(=O)C3CC3)CC2)c2c(n1)c(C)nn2C`: the “Percent Effect” value is 1.518%. In the case of `O=C(CS(=O)(=O)Cc1nnnn1C1CC1)NCCc1ccccc1`, the “Percent Effect” value was determined as -17.89%. For `COCCN(Cc1cccs1)c1nc(CCN)nc2ccccc12` the value was 106.1%; for `C1CC(CN2CCCCC2C2OCCO2)C1` (stereo not given), 19.65%. For `CCSCCC(C)N(C)C(=O)c1ccc(C)o1` (stereo not given), the “Percent Effect” value is on record as 3.019%. As to `c1cc(CN2CCC(CCn3cccn3)CC2)cc(Cn2cccn2)c1`, the “Percent Effect” value is given as -8.775%.

As for `CCN1CCCC1CNCc1cc2ccccc2[nH]c1=O` (stereo not given), the “Percent Effect” value was 105.7%. For `Cc1sc(-c2ccco2)nc1C(=O)NCC1CCOC1` (stereo not given) the value was 3.177%. As for `CN(C(=O)C1CC(=O)N(CCc2ccccc2)C1)c1nccs1` (stereo not given), the “Percent Effect” value is given as 3.016%.

As for `CC(NS(=O)(=O)CC1(C#N)CCCC1)c1cccc(-n2cccn2)c1` (stereo not given), the “Percent Effect” value worked out at -9.973%. Turning to `O=C(CCNCc1cccc(O)c1)N1CCc2sccc2C1`, the “Percent Effect” value is 2.464%. As for `Cc1ccc(C(=O)N2CC[C@H]3[C@H]2CCN3CC2CCOCC2)cc1F.O=C(O)C(F)(F)F`, the “Percent Effect” value was 1.153%. Regarding `Cc1csc(C2CCCCN2C(=O)CN(C)C(C)C)n1` (stereo not given), the “Percent Effect” value was 91.31%. As for `Fc1ccc(N2CCC3(CC2)CC(OCc2cccnc2)CO3)cc1.O=C(O)C(F)(F)F` (stereo not given), the “Percent Effect” value was -13.34%. For `CN(C)C(=O)N1CCCC(C(=O)N(C)CCCc2cnn(C)c2)C1` (stereo not given) the value was 4.306%; for `Cc1nc(CNCc2c(C)nn(C)c2N2CCOCC2)cs1`, -13.32%; for `CC(C)c1cc(C2CCCN2Cc2nc(-c3ccco3)no2)no1` (stereo not given), -36.51%.

On to `c1coc(-c2nnc(CN3CCCC3Cn3cncn3)o2)c1` (stereo not given), for which the “Percent Effect” value was found to be 82.67%.

As to `CC(C)Nc1nc2c(c(NC3CC3)n1)CN(C(=O)c1ccnnc1)CC2`, the “Percent Effect” value is recorded as 10.08%.

Take `O=C(c1ccco1)N1CCCC2(C1)CN(c1nncs1)CCO2` (stereo not given): the “Percent Effect” value was found to be 86.33%. For `Cc1cc(C)n(CC2CCCCN2CC(=O)Nc2nncs2)n1` (stereo not given) the value was -4.796%; for `COCC(=O)N1CCc2ccccc2C12CCNCC2.Cl`, 112.7%; for `CC(C)c1cc(NC(=O)c2cccnc2)[nH]n1`, 108.7%.

As to `O=C(NC1CCCN(c2ccc(OC(F)F)cc2)C1)c1cc[nH]n1` (stereo not given), the “Percent Effect” value was 14.46%. For the compound `CCOC(=O)C1CCN(C(=O)CN2CCCC2c2ccsc2)CC1` (stereo not given), the “Percent Effect” value is on record as 0.9272%. Turning to `CCOc1cccc(C(=O)N2CCCn3nc(CCC(=O)O)cc3C2)c1`, the “Percent Effect” value is given as -15.16%. For `CNC(=O)C1(c2cnccn2)CCCN1C(=O)c1cccnc1OC` (stereo not given) the value was 97.1%; for `N#Cc1ccc(SCCCO)c(F)c1`, -3.443%. On to `Cc1ccc(C(=O)NCCC(C)C)cc1NS(C)(=O)=O`, for which the “Percent Effect” value is listed as -0.7863%.

In the case of `c1ccc(-c2noc3c2CN(CC2CC2)CC3)cc1`, the “Percent Effect” value is on record as 5.665%. Regarding `CCC(=O)N(C)Cc1cccc(OC(C)C)c1`, the “Percent Effect” value is on record as -5.096%. For `O=C(c1cn(CCN2CCCCC2)nn1)N1CCCCO1`, the “Percent Effect” value was -10.33%. The value for `O=C(c1ccccc1F)N1CCN(c2ccc(-n3cccn3)nn2)CC1` was 5.073%. Turning to `COc1ncccc1C(=O)N1CCCC1c1c(C)nn(C)c1Cl` (stereo not given), the “Percent Effect” value worked out at 89.91%. Take `COc1ccc(C(N)c2cccc(S(C)(=O)=O)c2)cc1` (stereo not given): the “Percent Effect” value is 4.589%. `Cc1oc(C(=O)O)cc1S(=O)(=O)Nc1cccc(Cl)c1F`: the “Percent Effect” value was 105.9%. For the compound `Cc1n[nH]c(C2CN(CCNC3CCCCC3)CCO2)n1` (stereo not given), the “Percent Effect” value is listed as 13.35%.

On to `Cc1nn(C)c(C)c1C1CCCN1C(=O)CCCNc1ncccn1` (stereo not given), for which the “Percent Effect” value is on record as 79.99%. Consider `Cc1nccn1-c1ccc(CNS(=O)(=O)N2CCC(C)CC2)cn1`, for which the “Percent Effect” value was found to be 2.013%. For `Cc1occc1C(=O)N1CCC2(CCCN(CC3CCC3)C2=O)C1` (stereo not given) the value was -0.1295%. For the compound `O=C1CO[C@@H]2CN(S(=O)(=O)c3ccccc3F)C[C@H]2N1`, the “Percent Effect” value came out at 96.68%. For `Cc1noc(CN2CCN(Cc3cccs3)CC2)n1`, the “Percent Effect” value is 0.5359%. For `NC(=O)c1cccc(OCC(=O)N2CCCC(n3cccn3)C2)c1` (stereo not given) the value was -3.677%; for `Cc1cc2n(n1)CC(CNC1CCN(CCc3ccccc3)CC1)CN2` (stereo not given), 3.275%. Regarding `Cc1cc(N(C)CCn2ccnc2C)n2nccc2n1`, the “Percent Effect” value is 3.132%. For `O=C(O)C(F)(F)F.O=C(c1cc[nH]n1)N1CC[C@@H]2CN(Cc3ccccc3)S(=O)(=O)[C@@H]2CC1` the value was -14%.

With `CC(C)C(=O)N1CCCC(c2cncc(Oc3cccnc3)n2)C1` (stereo not given), the “Percent Effect” value worked out at 130.5%.

For the compound `COc1cccc(-c2noc3c2CN(c2ncnc4c2CCC4)CC3)c1`, the “Percent Effect” value is reported as -1.898%. Regarding `CC(C)CN(Cc1ccsc1)C(=O)CCCn1cncn1`, the “Percent Effect” value was determined as 5.825%. As to `Cc1ccc(Oc2ncccc2CNS(=O)(=O)N2CCOCC2)cn1`, the “Percent Effect” value is reported as 3.348%. For `CN(C)CCN(C)C(=O)NC1CCC(Oc2ccccc2C#N)CC1` (stereo not given) the value was -10.57%. For `Cn1ccnc1CN1C[C@@H](CN2CCCCCC2)[C@@H](CO)C1` the value was -5.321%; for `COCCC1(CO)CCCN(C(=O)c2cccnc2O)C1` (stereo not given), 1.104%; for `F[C@@H]1CN(CC2CCCCC2)C[C@@H]1OCc1nc2ccccc2o1`, -16.46%. The value for `CN1CCC(N2CCC(CN(Cc3ccncc3)C3CCC3)CC2)CC1` was 7.68%. For `O=C(Cn1nnn(-c2cccs2)c1=O)NCC1CCOC1` (stereo not given), the “Percent Effect” value is on record as 8.767%. Turning to `COCCCNc1ncc(-c2cccc(F)c2)c(-c2nccn2C)n1`, the “Percent Effect” value was found to be 116.3%. For `COc1ccc(CN2CC[C@H](c3nc4cccc(C(N)=O)c4[nH]3)C2)cc1` the value was -8.435%; for `COCCOc1ccc(NC(=O)N(C(C)C)C2CC2)cn1`, -14.55%.

On to `CN(C)CC(=O)N1CCOCC(Cc2ccccn2)C1` (stereo not given), for which the “Percent Effect” value is 100.7%. As for `COc1ccc(OCc2nc3cc4c(cc3c(=O)o2)OCCCO4)cc1`, the “Percent Effect” value was found to be -25.33%.

Turning to `O=S(=O)(Nc1ccon1)c1cc(Cl)cc2c1OCC2`, the “Percent Effect” value is 4.815%. For `Cc1cc(C(=O)N2C[C@@H](CN3CCCCC3)[C@@H](CO)C2)ccc1O` the value was -7.322%; for `CCOCC(=O)N(Cc1ccccn1)Cc1ccccc1C`, -6.914%. The value for `Cc1cccc(-c2noc(CN3CCCC(Cn4cncn4)C3)n2)c1` (stereo not given) was 6.393%.

In the case of `NC(=O)CCC1CCCN(c2ccnc3cc(F)ccc23)C1` (stereo not given), the “Percent Effect” value is listed as 94.8%. For `Cc1nc(NC(=O)N2CCCC(C(C)(C)O)C2)nn1C` (stereo not given) the value was 7.598%; for `O=S(=O)(NCCC(O)c1cccs1)c1c(F)cccc1F` (stereo not given), 0.3394%.
